From PubChem BioAssay AID686978 (National Center for Advancing Translational Sciences (NCATS), 2013) come the findings set out here.

The whole screen tested about 420,000 compounds, of which about 64,000 (15%) were called active. Not shown: some 27% with an inconclusive outcome. Calls come from the whole dose curve; as a rule, active = well fitted inhibition curve with a large enough effect; inconclusive = small, poorly fitted or top-dose-only effect; inactive = flat fitted curve, though single readings scatter. These entries were drawn from the full list. Entries that show only a call come without a potency.
Potency is the fitted concentration of half-maximal effect.

A short description of the experiment: qHTS for Inhibitors of human tyrosyl-DNA phosphodiesterase 1 (TDP1): qHTS in cells in absence of CPT. Note: nearly all actives have a fitted effect of over 55% in size. Conditions: DT40 Tdp1-/- hTDP1 cells, no CPT, ATP luminescence, 48 h; activity change, negative = growth inhibition: at 46.2 µM (top of the series). The method in brief: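 Chicken DT40 Tdp1-/- cells stably complemented with human TDP1 were seeded at 400 cells/well with DMSO in place of 20 nM camptothecin. After compound pinning, cells grew at least 48 hr at 37 °C; viability read by CellTiter-Glo luminescence.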
A general note: In qHTS, concentration-response curves come from the screen itself.
Consider `COc1ccc(N(C(=O)CNC(=O)c2ccco2)C(C(=O)NCC2CCCO2)c2ccccc2)cc1Cl` (configuration not stated), for which the Potency result is “inactive”.
The value for `CN(C)Cc1c(O)ccc2c(=O)c(-c3ccccc3Cl)coc12` was “inactive”; that for `C/C(=N\NC(=O)c1ccc(CSc2nc(C)cc(C)n2)cc1)C1CCCCC1` was “inactive”.
To `COc1ccc(CCc2nnc(CCC(=O)NCc3cnn(-c4ccccc4C)c3)o2)cc1` belongs “inactive”.
To `CCOc1ccc(-c2c(C)n([O-])c3c([n+]2=O)CCCC3)cc1` belongs “inactive”; to `CCOc1ccc(OCc2ccc(C(=O)N(C)c3ccccc3)o2)cc1`, 14.6 µM (active); to `Cc1cn(C2OC[C@@H](O)[C@@H]2CO)c(=O)[nH]c1=O` (some centres not stated), “inactive”.
For `O=C(COc1ccccc1)OCc1cc(=O)n2nc(-c3cccs3)sc2n1`, the Potency result was “inactive”.
Regarding `COc1ccc(CCNC(=O)COC(=O)C2CCCCC2)cc1`, the Potency result was “inactive”.
`CNc1cc(-c2c(C)noc2C)ncn1`: the Potency was 14.6 µM (active).
To `CN(CC(=O)Nc1c(Cl)cccc1Cl)C(=O)CC1OC(=O)c2ccccc21` (configuration not stated) belongs “inactive”; to `CC1=C(C(=O)N2CCOCC2)CC(CC(=O)NCc2ccco2)C(=O)N1Cc1ccc(F)cc1` (configuration not stated), “inactive”.
To `O=C(COc1cc2oc(=O)c3c(c2cc1Cl)CCC3)NCCCN1CCOCC1` belongs “inactive”; to `CC(C)[C@@H]1NC(=O)c2cc([N+](=O)[O-])cc(I)c2NCCC[C@@H](C(=O)NC(CC(=O)O)C(N)=O)NC(=O)[C@H](CO)NC1=O` (some centres not stated), “inactive”; to `COc1cccc(-c2cc3nc4c(c(N5CCC6(CC5)OCCO6)n3n2)CCCC4)c1`, 20.6 µM (active).
To `COC(=O)/C=C/C(=O)NCc1ccco1` belongs “inactive”.
As to `Cc1ccc(SCC(=O)NNC(=O)c2ccc(S(C)(=O)=O)cc2)cc1`, the Potency entry is “inactive”.
Turning to `Cc1cccc(C)c1NC(=O)N1CC=C(n2c(=O)[nH]c3ccccc32)CC1`, the Potency is 20.6 µM (active).
With `CC(=O)c1ccc(NC(=O)Nc2ccc([N+](=O)[O-])cc2C)cc1`, the Potency was 16.4 µM (active).
To `NC(=O)c1ncn([C@@H]2O[C@H](CNCc3cnc(N4CCOCC4)s3)[C@@H](O)[C@H]2O)n1` belongs “inactive”; to `COCC(C)n1c(SCc2ccc(C(=O)OC)o2)nc2ccccc2c1=O` (configuration not stated), 8.2 µM (active); to `CC(NS(=O)(=O)c1ccc(Cl)cc1)C(=O)Nc1ccc2c(c1)OCCO2` (configuration not stated), “inactive”.
To `Cc1cc(C)n2nc(C(=O)Oc3ccc4c(c3)OCO4)nc2n1` belongs “inactive”; to `O=C(NCc1ccccc1Cl)C1CCCN1S(=O)(=O)c1ccc(F)cc1` (configuration not stated), “inactive”.
The value for `CC(C)C(NC(=O)c1c(F)cccc1F)C(=O)NCc1ccncc1` (configuration not stated) was “inactive”.
`C=Cc1ccc(C(=O)N2CCCC(CCC(=O)N3CCN(c4ccccn4)CC3)C2)cc1` (configuration not stated): the Potency entry was “inactive”.
With `CC1CN(c2nc(Nc3ccccc3)nc(N)c2[N+](=O)[O-])CC(C)O1` (configuration not stated), the Potency was 14.6 µM (active).
With `CC[C@@H](C)[C@H](NC(=O)CCc1c(C)c2cc3c4c(oc3c(C)c2oc1=O)CCCC4)C(=O)O`, the Potency result was “inactive”.
The value for `Cn1c(=O)c2ccccc2n(CC(=O)Nc2ccc3c(c2)OCCO3)c1=O` was 9.2 µM (active).
The value for `COc1ccc(CCNC(=O)C2CCN(c3nn4c(=O)cc(C)nc4s3)CC2)cc1OC` was “inactive”; that for `Cc1cc(C)c(C(N)=O)c(Cl)n1` was “inactive”; that for `COCCNC(=O)CCCN1C(=O)c2ccccc2Sc2ncccc21` was “inactive”.
The value for `C/C(=N\Nc1ccc([N+](=O)[O-])cc1)c1ccc(-n2nncc2C(C)(C)C)cc1` was “inactive”.
In the case of `O=C1CCCCC1C(=O)c1ccccc1` (configuration not stated), the Potency entry is “inactive”.
The value for `N#Cc1c(N)nc2c3c(sc(=N)c2c1N)NC(=O)CC3c1ccccc1Cl` (configuration not stated) was 13 µM (active); that for `Cc1ccc(Cc2c(C)nc3nc(SCC(=O)NCCN4CCOCC4)nn3c2C)cc1` was “inactive”.
The value for `COc1ccc(NC(=O)CN2CCN(S(=O)(=O)c3ccc(F)cc3)CC2)cc1Cl` was “inactive”.
For `O=C(c1cn(-c2ccccc2)nc1-c1cc2ccccc2oc1=O)N1CCOCC1`, the Potency result is “inactive”.
For `O=C(O)c1ccc(OCC2CCCO2)cc1` (configuration not stated), the Potency result is “inactive”.
To `C/C=N/N(c1ccccc1)c1ccccc1` belongs “inactive”.
The value for `CC1CCN(C(=O)Cn2c(=O)n(-c3ccc(Cl)cc3)c(=O)c3c4c(sc32)CCC4)CC1` was “inactive”.
The value for `N#C/C(=C\N1CCOCC1)S(=O)(=O)c1ccc(Cl)cc1` was “inactive”; that for `Cc1ccccc1Nc1scc(-c2ccc(Br)cc2)[n+]1-c1ccccc1C` was 29.1 µM (active); that for `CC(C)NC(=O)N1CC[C@@]2(CCCN(C(=O)c3ccco3)C2)C1` was “inactive”.
With `COc1ccc(NC(=O)C2CCC(CNC(=O)[C@@H]3Cc4ccccc4CN3)CC2)cc1` (some centres not stated), the Potency result is “inactive”.
To `CCN1CCN(c2ccc(/C=C/c3ccnc4ccccc34)cc2)CC1` belongs 17.8 µM (active); to `O=c1c2ccccc2nc2n1C(CSc1ccc(Cl)cc1)CN2` (configuration not stated), “inactive”.
To `O=C(COc1coc(CN2CCN(c3ccccc3)CC2)cc1=O)N1CCc2ccccc21` belongs “inactive”.
The value for `CCC1=C(OC(=O)N(CC)CC)N2C(=O)OC(=NCC3CC3)[C@]2(C)[C@H]2C1=CC[C@H]1C(=O)N(CC(=O)OC)C(=O)[C@H]12` was “inactive”; that for `NC(CSC12CC3CC(CC(C3)C1)C2)C(=O)O` (configuration not stated) was “inactive”; that for `S=C(NCCc1ccccc1)NCC1CCCO1` (configuration not stated) was 23.1 µM (active).
On to `Cc1sc2ncn(CC(=O)NCCN(C)C)c(=O)c2c1S(=O)(=O)N1CCC(C)CC1`, for which the Potency entry was “inactive”.
To `O=C(OCC(=O)N1CCCC1)c1ccco1` belongs “inactive”.
In the case of `CN(C)S(=O)(=O)c1ccc(N2CCCC2=O)c([N+](=O)[O-])c1`, the Potency entry is “inactive”.
The value for `CCn1ccnc1CNC(=O)CC1C(=O)NCCN1CCCc1ccccc1` (configuration not stated) was “inactive”; that for `COc1ccc2sc(-c3ccc(S(C)(=O)=O)cc3)c(-c3ccc(C(N)=O)cc3)c2c1` was “inactive”.
The value for `CC(=O)Nc1ccc(S(=O)(=O)Nc2cc(C)cn(Cc3ccc(C)cc3)c2=O)cc1` was 11.6 µM (active).
The value for `COC(=O)[C@H](Cc1ccccc1)NC(=O)Nc1ccc(S(N)(=O)=O)cc1` was “inactive”; that for `COc1cccc(NC(=O)N2CCCC2C(=O)NC2CCCCC2)c1` (configuration not stated) was “inactive”; that for `C=CCn1cc(Cl)cc(C(=O)Nc2ccccc2)c1=O` was “inactive”.
For `OC(c1nc2ccc(F)cc2[nH]1)C(O)c1nc2ccc(F)cc2[nH]1` (configuration not stated), the Potency result was “inactive”.
The value for `COc1ccccc1C(=O)NN1C(=O)C2C3C=CC(O3)C2C1=O` (configuration not stated) was “inactive”; that for `Nc1ncnc2c1ncn2[C@@H]1O[C@H](CNCc2cccn2-c2nccs2)[C@@H](O)[C@H]1O` was “inactive”.
To `O=C(O)CC1(CC(=O)Nc2cccc(C(F)(F)F)c2)CCCC1` belongs “inactive”; to `C/C(CC(O)(/C=N/O)c1ccccc1)=N\O` (configuration not stated), “inactive”.
Take `Nc1nc2c(ncn2[C@@H]2O[C@H](CNCc3ccc(OCCCN4CCOCC4)cc3)[C@@H](O)[C@H]2O)c(=O)[nH]1`: the Potency entry was “inactive”.
To `C=CCn1c(COc2ccc(F)cc2)nnc1SCC(=O)Nc1cccc(S(N)(=O)=O)c1` belongs “inactive”; to `COc1cc2c(cc1OC)C(Nc1ccc(S(N)(=O)=O)cc1)=NC(C)(C)C2`, “inactive”; to `CC(=O)Nc1c2c(nn1-c1ccc(C)cc1C)CS(=O)C2` (configuration not stated), “inactive”.
To `Cc1noc(/C=C/c2ccco2)c1S(=O)(=O)N1CCC(C(=O)Nc2ccc(Cl)cn2)CC1` belongs 18.4 µM (active); to `CC1Cc2ccccc2N1CC(=O)Nc1ccc2c(c1)OC(F)(F)O2` (configuration not stated), “inactive”.
To `Nc1nnc2c(C(F)(F)F)nc3ccccc3n12` belongs “inactive”; to `CCCCC(=O)NCc1ccc(F)cc1`, “inactive”.
Turning to `CC1(C)NC(=O)N(CC(=O)N2CCN(S(=O)(=O)c3ccccc3F)CC2)C1=O`, the Potency entry was “inactive”.
The value for `COCCCNC(=O)C1CC(=O)N(CCc2ccc(F)cc2)C1` (configuration not stated) was “inactive”; that for `Fc1ccc(Nc2nnns2)cc1` was “inactive”.
To `C/C(=C\C(=O)c1ccc(Br)cc1)N1CCCCC1` belongs “inactive”; to `Cc1n[nH]c(C)c1S(=O)(=O)N1CCCC(C(=O)NCC2COc3ccccc3O2)C1` (configuration not stated), “inactive”; to `COc1ccccc1OCCNC(=O)CCNC(=O)c1ccccc1Cl`, “inactive”.
Turning to `COc1ccc(NC2CCCN(C(=O)c3ccccc3-c3ncc[nH]3)C2)cc1` (configuration not stated), the Potency result is “inactive”.
The value for `COCc1cc(=O)[nH]c2cc(NC(=O)C(F)(F)F)c(C)cc12` was “inactive”; that for `O=C(CSc1nnc(-c2ccc(NS(=O)(=O)c3ccccc3)cc2)o1)NCC1CCCO1` (configuration not stated) was “inactive”.
To `Cc1ccc(NN=Nc2nc3c([nH]2)c(=O)n(C)c(=O)n3C)cc1` belongs “inactive”; to `Cc1cc(N/N=C\c2ccc(Br)cc2)nc(-n2nc(C)cc2C)n1`, 2.91 µM (active).
Consider `CCn1cc(C(=O)NCC2CCCO2)c(=O)c2cc(S(=O)(=O)N3CCCCC3)ccc21` (configuration not stated), for which the Potency entry is “inactive”.
With `Cc1ccc(-c2nnn(CC(=O)N(CCO)C(C(=O)NC(C)(C)C)c3ccncc3)n2)cc1` (configuration not stated), the Potency result is “inactive”.
The value for `O=C(O)c1ccc2c(c1)C(=O)N(c1ccc(/C=C/C(=O)c3ccccc3)cc1)C2=O` was “inactive”.
The value for `COc1ccccc1N1CCN(C(=O)c2ccc(NC3=NC4CS(=O)(=O)CC4S3)cc2)CC1` (configuration not stated) was “inactive”; that for `Cc1cc(OCCCC(=O)NCCN2C(=O)S/C(=C\c3cccnc3)C2=O)ccc1Cl` was 4.61 µM (active).
To `CCc1nnc(NC(=O)CCCSc2nc3ccccc3[nH]2)s1` belongs “inactive”; to `Cc1cc(NC(=O)Nc2ccc(Cl)cc2)n(-c2ccccc2)n1`, “inactive”; to `O=C(NC(=S)Nc1ccc(Br)cc1F)C1CCCCC1`, “inactive”.
With `NC(=O)C1CCN(C(=O)CC2C(=O)NCCN2Cc2cccc(Oc3ccccc3)c2)CC1` (configuration not stated), the Potency result is “inactive”.
For the compound `COc1ccc2cc(S(=O)(=O)Nc3ccccn3)ccc2c1`, the Potency result is “inactive”.
The value for `CC1CCN(CC(=O)Nc2nccs2)CC1` was “inactive”; that for `CC(O)c1nc2ccccc2n1Cc1ccc([N+](=O)[O-])cc1` (configuration not stated) was “inactive”; that for `O=C(CN1CCC(O)(c2cccc(C(F)(F)F)c2)CC1)NCCc1ccccc1` was 11.6 µM (active).
As for `Brc1ccc(-c2csc(N/N=C/c3ccc4c(c3)OCO4)n2)cc1`, the Potency was 8.2 µM (active).
The value for `Cc1ccc(CC(=O)Nc2cccc(C#N)c2)cc1` was “inactive”; that for `Cc1cnc(-n2ncc(C(=O)N3CCN(C(C)C)CC3)c2-c2ccco2)nc1-c1ccc(F)cc1` was “inactive”.
As for `Cc1cccc(N2CC(C)Cn3c2nc2c3c(=O)n(CC(=O)OCc3ccccc3)c(=O)n2C)c1` (configuration not stated), the Potency is 13 µM (active).
To `CC(C)(C)c1cc(C(=O)N/N=C/c2ccc([N+](=O)[O-])s2)n[nH]1` belongs 11.6 µM (active); to `CC(=O)Nc1ccc(NC(=O)CSc2nnc(C3CC3)n2-c2ccccc2)cc1`, “inactive”.
The value for `Cc1ccc(CSCC(=O)N(C)CC(=O)Nc2cccc(F)c2)cc1` was “inactive”; that for `OC[C@@H]1CN(Cc2ccc(Cl)cc2)C[C@H](n2cnc3c(NCc4ccncc4)ncnc32)O1` was “inactive”.
The value for `O=C(O)CCN1C(=O)CC2(CCCCC2)C1=O` was “inactive”.
On to `O=C1CCCC2=C1C(c1cccs1)CC(=O)N2c1ccc(F)cc1` (configuration not stated), for which the Potency result is “inactive”.
